# GLP-1R inv ag: inverse agonists of human GLP-1 receptor; actives 1.6% (n = 410,000); P43220; HEK293 GLP-1R CRE-luciferase, luminescence, 24 h; GLP-1R form is constitutively active; Potency, µM (series often up to 38.3 µM), without a hit: at the highest dose activity change, negative = inhibition, actives largely listed as inhibitors; AID 624417; also: % is scaled to controls: 0 for no effect and ±100 for the full control effect; nearly all actives have a fitted effect of over 55% in size
# Target sequence (P43220 whole entry, looked up): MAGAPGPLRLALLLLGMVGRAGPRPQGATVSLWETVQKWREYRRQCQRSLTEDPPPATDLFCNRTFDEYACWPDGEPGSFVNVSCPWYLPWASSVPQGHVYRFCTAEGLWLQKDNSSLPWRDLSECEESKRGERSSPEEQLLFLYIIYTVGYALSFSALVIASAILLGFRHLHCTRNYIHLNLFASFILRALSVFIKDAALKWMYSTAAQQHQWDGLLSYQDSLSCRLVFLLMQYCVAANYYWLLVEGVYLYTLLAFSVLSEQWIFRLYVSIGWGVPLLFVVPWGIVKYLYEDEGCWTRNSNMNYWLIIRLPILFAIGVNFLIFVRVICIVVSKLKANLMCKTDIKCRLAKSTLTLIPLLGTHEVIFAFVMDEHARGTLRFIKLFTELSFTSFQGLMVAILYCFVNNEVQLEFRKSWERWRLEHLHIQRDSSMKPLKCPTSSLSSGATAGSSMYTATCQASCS
#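 Seeding at 200 cells/uL, 12 h culture, 24 hr compound treatment, then luciferase reagent and a luminescence read; cells are HEK293 stably expressing a constitutively active GLP-1R plus cAMP-responsive luciferase.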
# GLP-1R agonist: agonists of human GLP-1 receptor. P43220. HEK293 GLP-1R CRE-luciferase, luminescence, 4-6 h; cells express a hypersensitive GLP-1R form. Potency, µM (highest dose often 45.6 µM), without a hit: at the top dose activation, hits mostly activators. actives 0.007% (n = 380,000); also: % of control where 0% means no effect
# BRCA1 expr up: BRCA1 expression activation | actives 1.1% (n = 380,000) | AID 624202 | MCF7-BRCA1-FFLuc reporter, luminescence, 48 h; response scale: scaled: vehicle 0%, 10 µM genistein 100% | Potency, µM (highest dose often 46.1 µM), for inactives: top-dose activation, most hits filed as activators; also: nearly all actives have a fitted effect of over 80% in size
#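 Compounds are tested at multiple concentrations on MCF7 BRCA1-luciferase reporter cells seeded at 2000 per well; after 48 h, a single luminescence end-point is taken and curves fitted to the normalized data.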
# GLP1R cytotox: cytotoxicity in counter-screen for GLP-1R inverse agonists | HEK293 cAMP-luciferase reporter cells, luminescence, 24 h | Potency, µM (titrated, usually from 38.3 µM), without a hit: top-dose activity change, negative = inhibition, most hits filed as inhibitors | actives 0.13% (n = 410,000) | AID 624418;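 also: loss of luciferase light is scored as toxicity; % is scaled to controls: 0 for no effect and ±100 for the full control effect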
#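 Cells in DMEM/10% Nu serum/1% pen-strep, 1536-well format. Pre-incubated 12 h, dosed with 23 nL compound, incubated a further 24 h. Luciferase detection, 12 min at room temp, luminescence.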
# Starred values were filed as active, the others as inactive; u = inconclusive; x = no result given; [ ] = dose if it differs, or a comment. Shown are actives, neighbours in structure and some others; about 2.6% of the full set was active somewhere. Calls follow the shape of the dose curve; as a rule, active = well fitted curve in the direction sought with a large enough effect; inconclusive = small, poorly fitted or top-dose-only effect, or another doubt; inactive = no such curve, though single readings can be large; an effect the other way counts as inactive or inconclusive. Potency is read from the fitted curve at half-maximal effect.
SMILES,GLP-1R inv ag,GLP-1R agonist,BRCA1 expr up,GLP1R cytotox
CS(=O)(=O)c1sc(C#N)c2c1C(=O)CC(c1ccccc1)C2 (centres undefined),u,-10.5%,-90.9%,11.2µM*
C[C@]12CC[C@H](O)C[C@H]1CC[C@@H]1[C@@H]2CC[C@]2(C)[C@@H](C3=CC(=O)OC3)CC[C@]12O,0.501µM*,-10.4%,-76.4%,u
COc1ccc(NC(=O)CN(c2ccc([N+](=O)[O-])cc2)S(=O)(=O)c2ccccc2)cc1,6.31µM*,2.7%,-79.4%,u
O=c1c2ccccc2nc(-c2ccccc2)n1-c1cccc(O)c1,1µM*,-1.1%,-12.4%,-11.7%
CC1OC(O[C@H]2C[C@@H](O)[C@]3(CO)[C@@H]4C(CC[C@]3(O)C2)[C@@]2(O)CC[C@H](C3=CC(=O)OC3)[C@@]2(C)C[C@H]4O)C(O)C(O)C1O (some centres undefined),x,-7.9%,x,x
Cc1oc(-c2cccc(Cl)c2)nc1CN1CCC(C(=O)NCCCN2CCN(c3cccc(Cl)c3)CC2)CC1,u,x,x,-2.5%
C[C@@H]1O[C@@H](O[C@H]2C[C@@H](O)[C@]3(CO)[C@@H]4C(CC[C@]3(O)C2)[C@@]2(O)CC[C@H](C3COC(=O)C3)[C@@]2(C)C[C@H]4O)[C@H](O)[C@H](O)[C@H]1O (some centres undefined),1µM*,-9.8%,-60.9%,u
CS(=O)(=O)c1ccc(C(=O)C2C(=O)CCCC2=O)c([N+](=O)[O-])c1,x,24.1%[96 µM],x,x
CN1CCN(c2ccc(Nc3ccnc4cc(Cl)ccc34)cc2)CC1,2µM*,-2.1%,-0.3%,3.55µM*
Cc1cccc(NP(=O)(Oc2ccccc2)Oc2ccccc2)c1C,10µM*,4.6%,-32.4%,-12.6%
O=C(C1CCCN(S(=O)(=O)c2ccc(F)cc2)C1)N1CCOCC1 (centres undefined),6.7%,16.2%,u,-7.5%
Nc1c(C(=O)Nc2ccc(OC(F)(F)F)cc2)sc2nc3c(cc12)N1CCC3CC1,u,x,x,2.0%
CC12CCC(O)CC1CCC1C2CCC2(C)C(C3=CC(=O)OC3)CCC12O (centres undefined),1.12µM*,-30.2%,-91.4%,u
O=C(Nc1ncccc1O)c1ccc(S(=O)(=O)NCc2ccco2)cc1,45.6%,9.4%,4.1%,21.7%
COc1ccc(CCNC(=O)N2c3ccccc3Sc3ccccc32)cc1,7.94µM*,7.1%,-86.8%,-18.0%
Clc1ccc2c(c1)C(OC1CN3CCC1CC3)c1ccccc1CS2 (centres undefined),2.82µM*,-20.4%,-68.8%,u
CC(=O)c1cn(Cc2ccc(F)cc2)c2ccccc12,u,1.0%,-35.6%,-1.3%
Clc1ccc2c(N3CCNCC3)ccnc2c1,-4.7%,-5.0%,-8.0%,-1.7%
c1ccc2c(c1)Sc1ccccc1N2C[C@H]1CN2CCC1CC2,x,-2.4%,x,x
O=C1C=CC2C3C(=O)N(c4ccccc4)C(=O)C3C1N2Cc1ccccc1 (centres undefined),u,-17.8%,-79.0%,10µM*
CN(C)c1ccc(C2CC(c3c(O)n(C4CCCCC4)c(=O)[nH]c3=O)=Nc3ccccc3S2)cc1 (centres undefined),u,x,x,3.4%
O=c1c2ccccc2nc(-c2ccccc2)n1-c1ccncc1,0.0%,11.7%,-0.5%[1.84 µM],13.2%
c1cc2c(cc1C1CCCCC1)c1c3n2CCCNC3CCC1 (centres undefined),3.98µM*,-21.7%,-84.4%,u
CC(C)(C#CCN1CCCCC1)OCCOC(c1ccccc1)c1ccccc1,5.62µM*,2.6%,-41.3%,u
COC(=O)c1cn(Cc2ccc(F)cc2)c2ccccc12,11.2µM*,15.6%,-14.0%,2.2%
CC(C)c1cccc(C(C)C)c1OC(=O)NC(=O)c1c(F)cccc1F,8.91µM*,-2.6%,-8.8%,11.2%
Cc1ccc(C2(c3ccc(C)cc3)CC2C(=O)Nc2ccc([N+](=O)[O-])cc2O)cc1 (centres undefined),3.98µM*,-38.7%,-85.0%,u
COc1cc2c(cc1OC)CN(c1ccc([N+](=O)[O-])c(C(F)(F)F)c1)CC2,7.94µM*,-6.5%,-57.9%,10µM*
O=c1c2ccccc2nc(N2CCCC2)n1-c1ccccc1,3.16µM*,14.6%,2.7%,-9.3%
